Compound activity as filed in PubChem BioAssay.
In the library only some 4.8% were active in any assay of this set; here they are far more common.
Mdm2-MdmX inh = inhibitors of human Mdm2/MdmX interaction. SaOS-2 split-luciferase Mdm2/MdmX complementation, luminescence. inhibition, % at 8 µM. 3% of 330,000 active. AID 485346;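 active = inhibition of at least 50% at 8 µM in the primary screen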
CSC inhib = cancer stem cell inhibition. cancer stem cell-like cells viability, luminescence. inhibition, % at 7.5 µM. 1.1% of 300,000 active. AID 2717; in the data active = inhibition above about 75%; tested in HMLE shEcad cells
MPTP inh = blocks calcium-induced mitochondrial swelling. isolated mouse mitochondria, Ca2+ swelling absorbance, 30 min. inhibition, % at 10 µM. AID 602449. 1.4% of 360,000 active;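 active = inhibition of 50% or more, scaled per plate between neutral and stimulator controls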
Calb FLC = affects C. albicans growth with fluconazole. C. albicans CaCi-2 (fluconazole-resistant clinical isolate) + fluconazole, Alamar Blue growth, 48 h. growth inhibition, % (concentration not given with the values). 0.57% of 300,000 active. AID 1979;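 active = growth inhibition above about 58% in most replicates, limit read from the data, passing the limit was not always enough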;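 note: all wells also contain fluconazole at 8 µg/ml as a sub-toxic cotreatment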
Beta cell apopt = beta cell apoptosis inhibition; INS-1E cytokine-induced death, ATP luminescence, 48 h; percent of positive-control rescue, neutral wells zero; protection from apoptosis, % (no concentration beside the values); 0.8% of 300,000 active; AID 435005;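 active = Every replicate reaches about 75%, or at least half do and their mean reaches it too, limit read from the data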;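 note: higher means more ATP so stronger rescue from cytokine killing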
Mdm2 MdmX conf = human Mdm2/MdmX binding inhibition, confirmed. shares compounds with Mdm2-MdmX inh. luminescent assay. inhibition, % at 8 µM. 55% of 10,000 active. AID 489028; in the data active = inhibition above about 40%
FLuc counter = counter-screen for Mdm2/MdmX inhibitors: full-length luciferase; 77% of 6,200 active; SaOS-2 full-length luciferase counterscreen, luminescence; inhibition, % at 8 µM; shares compounds with Mdm2-MdmX inh; AID 504607;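 active = mean inhibition at 8 µM reaching about 37%, which flags the compound as non-specific, limit read from the data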;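 note: p53-null SaOS-2 cells with luciferase driven by a doxycycline-inducible promoter; compound on cells about two nights before reading with doxycycline added after day one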
Large screens that a line does not name were inactive (follow-up assays come after a bar, where shown).

CN(Cc1ccccc1)C(=O)C1CCN(S(=O)(=O)c2cccc3nonc23)CC1	none
CC(C)C[C@@]12C(=O)N(c3cccc(Cl)c3)C(=O)N1[C@H](c1ccc(Br)cc1)[C@@H]1C(=O)N(C(C)(C)C)C(=O)[C@@H]12	Mdm2-MdmX inh 50 (no result: Calb FLC) | Mdm2 MdmX conf 46 | FLuc counter 69
O=C(Nc1cc(=O)[nH]c(=O)[nH]1)c1cccc(C(F)(F)F)c1	none
O=C(Nc1cccc(-c2cn3ccccc3n2)c1)c1cc2ccccc2oc1=O	Mdm2-MdmX inh 100 | Mdm2 MdmX conf inactive
COc1ccccc1-n1cnc2cc(NCc3cccs3)ccc21	Mdm2-MdmX inh 51 | Mdm2 MdmX conf 55 | FLuc counter 80
CCN1C(=O)C(CC(=O)Nc2ccc(Br)cc2)N(CCCc2ccccc2)C1=S (configuration not stated)	Mdm2-MdmX inh 84.0 | Mdm2 MdmX conf inactive
C=CCNc1nc(N)c(C(=C(C#N)C#N)c2ccc(Br)cc2)s1	Mdm2-MdmX inh 50.5 | Mdm2 MdmX conf 41.9 | FLuc counter 87.8
C=C1C(=O)[C@]23C[C@H]1CCC2[C@]1(C)CCC[C@@](C)(C(=O)O)C1C[C@@H]3O (some centres not stated)	none (no result: Mdm2-MdmX inh, CSC inhib, Calb FLC, Beta cell apopt)
Cc1ccc(C(=O)Cn2c(C(=O)/C=C/c3ccccc3)nc3ccccc32)cc1	Mdm2-MdmX inh 55.5 | Mdm2 MdmX conf 55.0 | FLuc counter 52.9
Oc1ccc(N=Nc2ccc3c(c2)OCCO3)c2ncccc12	Mdm2-MdmX inh 97.7, CSC inhib 97.8, Calb FLC 88.9, Beta cell apopt 96.1 | Mdm2 MdmX conf 86.8 | FLuc counter inactive
CCOc1ccc(-c2nnc(N3CCCCC3)c3ccccc23)cc1	Mdm2-MdmX inh 62 | Mdm2 MdmX conf inactive
CCOC(=O)C1CCN(C(=O)CCc2nnc3ccc(N4CCC(C)CC4)nn23)CC1	none
O=C(NCc1ccc(Cl)cc1)N1CCN(S(=O)(=O)c2ccccc2)CC1	none
CCOC(=O)N1CCN(S(=O)(=O)c2ccc(C(=O)Nc3nnc(C4CC4)o3)cc2)CC1	none
O=c1c2c3c(sc2ncn1/N=C/c1ccc([N+](=O)[O-])o1)CCCC3	Mdm2-MdmX inh 57.6, CSC inhib 103.4 | Mdm2 MdmX conf 43.2 | FLuc counter 57.4
CS(=O)(=O)N(CC(=O)N/N=C/c1cccc2c1OCCO2)c1ccccc1Br	none
Cc1nn(-c2ccccc2)c(C)c1/C=N/NC(=O)c1cc(-c2ccccc2)n[nH]1	Mdm2-MdmX inh 59.0 | Mdm2 MdmX conf 62.7 | FLuc counter 79.3
CCOc1cc(S(=O)(=O)NCc2ccc(OC)cc2)c(OCC)cc1-n1cnnn1	Mdm2-MdmX inh 51 (no result: CSC inhib) | Mdm2 MdmX conf 45 | FLuc counter 86
O=C(Nc1ccncc1)c1c(F)c(F)c(F)c(F)c1F	none
NC(=O)[C@@H]1CC2(CC(c3cccc(NC(=O)COc4ccc(Cl)cc4)c3)=NO2)CN1C(=O)COc1ccc(Cl)cc1 (some centres not stated)	Mdm2-MdmX inh 59.3 | Mdm2 MdmX conf inactive
O=C(CN1C(=O)/C(=C/c2ccccc2)SC1=S)N1CCN(CCc2ccccn2)CC1	Mdm2-MdmX inh 83.8 (no result: Calb FLC) | Mdm2 MdmX conf 54.0 | FLuc counter inactive
CCN(Cc1ccccc1)c1cc2c(c3c1ccn3C)C1CCC2C1 (configuration not stated)	none (no result: Mdm2-MdmX inh, CSC inhib, Calb FLC, Beta cell apopt)
CCOC(=O)C(C)N1C(=O)S/C(=C/c2ccc3c(c2)n(C)c(=O)n3C)C1=O (configuration not stated)	Mdm2-MdmX inh 51 | Mdm2 MdmX conf inactive
Cc1ccc(/C=C2\SC(=S)N(CCC(=O)N3CCCCC3)C2=O)cc1	Mdm2-MdmX inh 71.8 (no result: CSC inhib) | Mdm2 MdmX conf 66.2 | FLuc counter 122.1
COc1cc(C(=O)N2CCCC(c3cc(C(=O)NCc4ccccc4)no3)C2)cc(OC)c1C (configuration not stated)	none (no result: Mdm2-MdmX inh, CSC inhib, Calb FLC, Beta cell apopt)
Cc1cc2c(NC(=O)Nc3ccccc3)cccc2nn1	none
S=C(NCc1ccncc1)Nc1ccc(Br)cc1	none
CCO/C=N/Nc1nc(C(F)(F)F)nc2c1cnn2Cc1ccccc1	none
Cc1[nH]c2ccccc2c1/C=N/NC(=O)c1cc(-c2ccncc2)nc2ccccc12	Mdm2-MdmX inh 59.4 | Mdm2 MdmX conf 68.8 | FLuc counter 52.1
CCc1cccc(NC(=O)c2cc(S(=O)(=O)N3CCCCC3)ccc2N2CCOCC2)c1	none (no result: Mdm2-MdmX inh, CSC inhib, Calb FLC, Beta cell apopt)
Cc1nc2scc(-c3ccccc3)c2c(=O)n1N=C1C=CC(=O)C=C1	Mdm2-MdmX inh 70 (no result: CSC inhib, MPTP inh, Beta cell apopt) | Mdm2 MdmX conf 42 | FLuc counter inactive
COc1ccc(-c2coc3cc4oc(=O)cc(-c5ccccc5)c4cc23)cc1F	Mdm2-MdmX inh 84 | Mdm2 MdmX conf 58 | FLuc counter 55
COc1ccc(COc2cc(-c3cccc(OC)c3)nc3ccc(N)cc23)cc1	Mdm2-MdmX inh 60 | Mdm2 MdmX conf 51 | FLuc counter 120
COc1ccc(-c2cc(C(F)(F)F)nc(S(=O)(=O)CCCC(=O)Nc3cccc(O)c3)n2)cc1OC	Mdm2-MdmX inh 73.1 (no result: CSC inhib, Beta cell apopt) | Mdm2 MdmX conf inactive
COc1nc(Cl)cn(-c2ccc(C)cc2)c1=O	none
O=C(CCN1C(=O)/C(=C/c2cccs2)SC1=S)N1CCCCC1	Mdm2-MdmX inh 68.1 | Mdm2 MdmX conf 52.0 | FLuc counter 45.0
CCOc1cc(/C=N/n2c(COc3ccccc3)n[nH]c2=S)ccc1O	none
CCC(C)NC(=O)c1cc(S(=O)(=O)N2CCCCC2)c[nH]1 (configuration not stated)	none
c1cc(Nc2cccc3nccnc23)c2nccnc2c1	Mdm2-MdmX inh 61.4 | Mdm2 MdmX conf 52.2 | FLuc counter 89.8
Cc1c(C)n(C)c2ccc(C(=O)N3CCN(c4ccccc4)CC3)cc12	none
O=C(O)C(Oc1ccc(Cl)cc1)c1ccc(Cl)cc1 (configuration not stated)	none (no result: Mdm2-MdmX inh, CSC inhib, Calb FLC, Beta cell apopt)
O=C1/C(=C/c2ccc(O)cc2)CCc2ccc([N+](=O)[O-])cc21	none
CC(=O)Nc1ccc(Nc2nc3ccccc3n3cnnc23)cc1	none
COCC1CCN(C(=O)c2cc(COc3ccc4c(c3)CCCC4)on2)C1 (configuration not stated)	none
O=C(/C=C/[C@H]1O[C@@H](n2cnc3c(NC(=O)c4ccccc4)ncnc32)[C@H](O)[C@@H]1O)NCc1ccco1	none (no result: Mdm2-MdmX inh, CSC inhib, Calb FLC, Beta cell apopt)
CC(C)(C)OC(=O)N1CC2(CCCCC2)CC1Cc1ccc(C(F)(F)F)cc1 (configuration not stated)	none (no result: Mdm2-MdmX inh, CSC inhib, Calb FLC, Beta cell apopt)
CCN(CC)CCN(C(=O)c1ccc2c(c1)CCCC2)c1nc2cc(OC)c(OC)cc2s1	Mdm2-MdmX inh 52.6 | Mdm2 MdmX conf 46.4 | FLuc counter 36.8
